The panel holds about 83,000 compounds, 20% with a hit somewhere; the sample as a whole holds those more often.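 Negative percent growth values reflect cell death: -40 means 40% of the cells present at the start died, and -100 means all died.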 Unmarked numbers belong to inactive results. Activity calls are given as the source filed them. How the source made its calls: active means growth percent below 10; inactive means the rest.

Here are results for 31 molecules from PubChem BioAssay (NCI).

Test in all cases: NCI-60 one-dose screen, 48 h (100 = growth as untreated, 0 = no growth, -100 = all killed)
Holding throughout (conditions): 10 µM unless noted

In assay [1] the test system is T-47D breast.
Assay [2] has as its system BT-549 breast.
In assay [3] the test system is SW-620 colon.
The test system of assay [4] is MCF7 breast.
Assay [5] relates to HCT-116 colon.
Assay [6] deals with HCC-2998 colon.
Assay [7] has as its system KM12 colon.
In assay [8] the test system is MDA-MB-435 melanoma.

Consider `C=C1C(=O)O[C@H]2[C@H]1CC/C(Cn1cc(CNC(=O)Cc3cn(C(=O)c4ccc(Cl)cc4)c4ccc(OC)cc34)nn1)=C\CC[C@@]1(C)O[C@@H]21`, for which the growth in assay [1] is -61.6% (active); in assay [2], -3.93% (active); in assay [3], -67.4% (active); in assay [4], -62.7% (active); in assay [5], -95% (active); in assay [6], 8.2% (active). Further, in assay [7], the growth is 41.9%.
Turning to `Brc1cccc(-c2cc(-c3ccc4nccnc4c3)[nH]n2)c1`, the growth in assay [1] was 34.5% [25 µM]; in assay [2], 65.5% [25 µM]; in assay [3], 28.1% [25 µM]; in assay [4], 14.1% [25 µM]; in assay [5], 9.21% [25 µM] (active); in assay [6] it was 40.2% [25 µM]. Moreover, the growth in assay [7] was 14.7% [25 µM].
As for `CCc1cnc(=S)n(-c2ccccc2)c1`, the growth is 112% in assay [1]; 107% in assay [2]; 104% in assay [3]; 108% in assay [4]; 93.5% in assay [5]; 86.5% in assay [6]. The growth in assay [7] is 109%.
For the molecule `COc1ccc(N2CCN(Cc3cc(C(=O)/C=C/c4c[nH]c5ccccc45)ccc3O)CC2)cc1`, the growth in assay [1] was 93.8%; in assay [2], 107%; in assay [3], 104%; in assay [4], 97.4%; in assay [5], 110%; in assay [7] it was 110%.
On to `CC12CCC3C4(C)COC(c5ccco5)OC4CCC3(C)C1CC(C1=CCOC1=O)O2` (stereo not given), for which the growth in assay [1] is 101%; in assay [8], 103%; in assay [3], 107%; in assay [4] it was 98.9%; in assay [5], 104%; in assay [6] it was 105%. Also, the growth in assay [7] was 103%.
`COC(=O)c1cc2cc(-c3ccc(OC)cc3)cnc2[nH]1`: the growth is 34.1% in assay [1]; 18.6% in assay [2]; 18.6% in assay [3]; 15.9% in assay [4]; 13.8% in assay [5]; 51.1% in assay [6]. For the same molecule, the growth in assay [7] is 11.4%.
Regarding `CC(=O)Nc1nc(N)nc(NC(C)=O)c1N=O`, the growth in assay [1] is 110%; in assay [2], 104%; in assay [3], 101%; in assay [4] it was 108%; in assay [5] it was 98.6%; in assay [6] it was 84%. For the same molecule, in assay [7], the growth was 111%.
As for `CN1CCN(Cc2ccc(NC(=O)c3cncc(C#Cc4cnc(N)c5cnccc45)c3)cc2C(F)(F)F)CC1`, the growth is 22.8% in assay [1]; 27.4% in assay [2]; -10.9% (active) in assay [3]; 25.3% in assay [4]; 0.743% (active) in assay [5]; 19.9% in assay [6]. Besides, the growth in assay [7] is 3.81% (active).
Turning to `COc1ccc(C(=O)c2cc(OC)c(OC)c(OC)c2OC)cc1O`, the growth was 44.8% in assay [1]; 39.8% in assay [2]; 20.5% in assay [3]; 17.5% in assay [4]; 17.9% in assay [5]; 58.6% in assay [6]. For the same molecule, the growth in assay [7] is 20.8%.
As for `C=C(C)[C@@H]1C[C@@H]2Cc3cc(Cl)ccc3N1O2`, the growth in assay [1] was 106%; in assay [2], 99.6%; in assay [3], 96.7%; in assay [4], 100%; in assay [5], 96.1%; in assay [6], 99.1%. Besides, in assay [7], the growth is 105%.
For `CCN1C(=O)N(CC)C2C1NN=c1s/c(=C\c3cccnc3)c(=O)n12` (stereo not given), the growth was 53.4% in assay [1]; 57.3% in assay [2]; 26.5% in assay [3]; 21.7% in assay [4]; 15.8% in assay [5]; 26.8% in assay [6]. Also, the growth in assay [7] is 19.5%.
Take `C/C=C(\C)C(C(=O)NC1CCCCC1)N(C(=O)C1CCc2cc(F)ccc2O1)c1ccc(Cl)cc1` (stereo not given): the growth in assay [1] was 95.2%; in assay [2], 98.3%; in assay [3] it was 103%; in assay [4], 99.1%; in assay [5], 103%; in assay [6], 94.9%. In assay [7], the growth was 111%.
Turning to `COc1cccc(-c2cc3c(O)cc(C#N)cc3[nH]2)c1`, the growth was 101% in assay [1]; 81.7% in assay [2]; 88% in assay [3]; 88.3% in assay [4]; 89.9% in assay [5]; 93.8% in assay [6]. In addition, the growth in assay [7] was 78.1%.
For the molecule `COC(=O)[C@]12CC[C@@H](C)[C@H](C)[C@@H]1C1=CC[C@@H]3[C@@]4(C)C(C=O)=C[C@@](C)(COC(=O)c5ccco5)[C@@H]4[C@H](O)C[C@@]3(C)[C@]1(C)CC2`, the growth in assay [1] is 13.4%; in assay [2], -3.09% (active); in assay [3], -55.7% (active); in assay [4], -19.2% (active); in assay [5], -75.8% (active); in assay [6], -84.8% (active). Moreover, the growth in assay [7] was -56.8% (active).
Take `COc1ccc(C2C=C(c3ccc(OC)c(OC)c3)N=C3SC=C(C)N32)c(Br)c1` (stereo not given): the growth was 98.3% in assay [1]; 99% in assay [2]; 109% in assay [3]; 94.5% in assay [4]; 105% in assay [5]; 110% in assay [6]. Moreover, the growth in assay [7] was 107%.
Regarding `COc1cc(-c2nn(-c3cccc(NC(=O)Nc4cc(C(F)(F)F)cc(C(F)(F)F)c4)c3)cc2-c2ccncc2)ccc1Cl`, the growth in assay [1] is 4.45% (active); in assay [2], -8.96% (active); in assay [3], -2.89% (active); in assay [4] it was 1.74% (active); in assay [5], -43.6% (active); in assay [6], -10.8% (active). Besides, the growth in assay [7] is -14.8% (active).
Turning to `COc1ccc(/C=C2\Oc3cc(OCCCN4CCCC4)ccc3C2=O)cc1`, the growth was 94% in assay [1]; 95.5% in assay [2]; 77.1% in assay [3]; 69.8% in assay [4]; 55.7% in assay [5]; 91.3% in assay [6]. Moreover, the growth in assay [7] was 82.7%.
Regarding `CCCCCCCCCCCCCCCCCCNC(=O)[C@H]1CSC(c2cccs2)N1` (stereo not given in full), the growth in assay [1] was -65.7% (active); in assay [2], -77.4% (active); in assay [4], -70.6% (active); in assay [5], -89.6% (active); in assay [6], -82.4% (active); in assay [7] it was -70.9% (active).
For `NC(=O)CCCN1C/C(=C\c2ccccc2)C(=O)c2ccccc21`, the growth in assay [1] was 83.2%; in assay [2], 93.7%; in assay [3] it was 97.6%; in assay [4], 96.7%; in assay [5], 101%; in assay [6] it was 93.8%. Further, in assay [7], the growth was 101%.
Turning to `COc1ccc(C2C(C#N)=C(N)Oc3c2ccc2ccccc32)cc1` (stereo not given), the growth in assay [1] was 31%; in assay [2] it was 61%; in assay [3] it was 19%; in assay [4] it was 13.2%; in assay [5] it was 23.5%; in assay [6] it was 74.4%. The growth in assay [7] is 29%.
In the case of `COc1cccc(CC(C)=C(c2ccc(OCCN(C)C)cc2)c2ccc(OCCN(C)C)cc2)c1`, the growth was -72.7% (active) in assay [1]; 72.2% in assay [2]; -61.6% (active) in assay [3]; -55.7% (active) in assay [4]; -74.3% (active) in assay [5]; -15.3% (active) in assay [6]. In assay [7], the growth is -1.23% (active).
For `COc1cc(NC(=O)SC2=NCCS2)cc(OC)c1`, the growth in assay [1] is 87.2%; in assay [2], 95.4%; in assay [3], 95.8%; in assay [4], 94.1%; in assay [5], 108%; in assay [6] it was 114%. The growth in assay [7] was 106%.
Turning to `COc1ccc(CCNC2=CC(=O)CCC2)cc1OC`, the growth in assay [1] was 100%; in assay [2] it was 103%; in assay [3], 101%; in assay [4] it was 105%; in assay [5], 106%; in assay [6] it was 106%. The growth in assay [7] is 99%.
`O=C1/C(=C/c2ccc([N+](=O)[O-])cc2)CN(C(=O)CCN2CCC(=NO)CC2)C/C1=C\c1ccc([N+](=O)[O-])cc1`: the growth in assay [1] was 10.1%; in assay [2] it was -40.7% (active); in assay [3], -53.2% (active); in assay [4] it was -55.4% (active); in assay [5], -67.4% (active); in assay [6] it was -72.2% (active). In addition, the growth in assay [7] is -55.3% (active).
On to `C=C1CCC2C(C)(CO)C(O)CCC2(C)C1C/C=C1/C(=O)OCC1Oc1ccccc1C` (stereo not given), for which the growth in assay [1] was 84.9%; in assay [8], 59.3%; in assay [3], 17.9%; in assay [4] it was 29.5%; in assay [5] it was 71.4%; in assay [6] it was 125%. Besides, the growth in assay [7] was 78.3%.
For `CN(CCCCCl)P(=O)(OCc1ccc([N+](=O)[O-])o1)C(F)(F)C[C@H](NC(=O)CNC(=O)c1ccc(N=[N+]=[N-])cc1)C(=O)NCCc1ccc(O)cc1` (stereo not given in full), the growth in assay [1] was 90.5%; in assay [2] it was 79%; in assay [3], 37.6%; in assay [4], 61.6%; in assay [5], 78.4%; in assay [6], 98.4%. The growth in assay [7] is 91.1%.
Regarding `CN(C)CCCN(c1nc(C(Cl)(Cl)Cl)ns1)c1nc(C(Cl)(Cl)Cl)ns1`, the growth in assay [1] is 67.7%; in assay [2], 74%; in assay [3] it was 35.1%; in assay [4], -34.3% (active); in assay [5], 21.2%; in assay [6], -12.9% (active). The growth in assay [7] is 18.4%.
As to `S=c1[nH]nc(-c2cc3ccc2CCc2ccc(cc2)CC3)n1-c1ccccc1`, the growth in assay [1] was 89.1%; in assay [2], 108%; in assay [3], 97.5%; in assay [4], 85.3%; in assay [5], 88.1%; in assay [6] it was 113%. Besides, the growth in assay [7] was 98.2%.
On to `COc1ccc(Nc2nc(N)nc3c2CCN(Cc2ccc(OC)cc2OC)C3=O)cc1`, for which the growth is 75.9% in assay [1]; 74.9% in assay [2]; 80% in assay [3]; 87.7% in assay [4]; 49.9% in assay [5]; 94.2% in assay [6]. In addition, in assay [7], the growth was 85.1%.
Turning to `Cc1ccc2ccccc2c1C[n+]1ccccc1`, the growth in assay [1] was 109%; in assay [2], 79.8%; in assay [3], 99.7%; in assay [4] it was 93.9%; in assay [5] it was 101%; in assay [6], 95.2%. Further, the growth in assay [7] was 87.8%.
As for `COc1ccc(/C=C/c2c(C(C)=O)c(C)nc3ccccc23)cc1`, the growth in assay [1] is 39.5%; in assay [2], 61.6%; in assay [3], 86.8%; in assay [4], 85.8%; in assay [5], 70.8%; in assay [6], 93.3%. In addition, in assay [7], the growth is 93%.
